Laboratory results reported in PubChem BioAssay (Tox21).
Several values for one entry are separate records, joined by “and”; a condition that tells them apart may be missing. Equal entries are not always repeated. Inconclusive results are not listed. Entries that show only a call come without a potency. Activity calls are given as the source filed them. The call rests on the fitted dose curve; in most records, active means well fitted curve in the direction sought with a large enough effect in the repeat runs; inconclusive means weak or mixed curves; inactive means no such curve, though single readings can be large; an effect the other way counts as inactive or inconclusive.
Potency means the concentration at half of the fitted maximal effect.

Assay: qHTS assay to identify small molecule antagonists of the glucocorticoid receptor (GR) signaling pathway - cell viability counter screen (AID 720693); further: nearly all actives have a fitted effect of over 55% in size
Conditions: GR-bla HeLa viability, CellTiter-Glo luminescence, 18 h, with 5 nM dexamethasone present; series mostly up to 58.5 µM
In the case of `CC(C)(C)N(NC(=O)c1ccc(Cl)cc1)C(=O)c1ccccc1`, the Potency is reported as “inactive”.
In the case of `CN1CC[C@]23c4c5ccc(O)c4O[C@H]2[C@@H](O)C=C[C@H]3[C@H]1C5`, the Potency is reported as “inactive”.
For `CCC1CCC(=O)O1` (stereo unspecified), the Potency was “inactive”.
In the case of `CCOP(=S)(OCC)Oc1ccc(S(C)=O)cc1` (stereo unspecified), the Potency is reported as “inactive”.
For `O=C(O)C(O)C(O)C(=O)O` (stereo unspecified), the Potency was “inactive”.
With `Cc1cccc(C)c1NC1=NCCCS1` the Potency was “inactive”.
With `O=C(Cc1ccccc1)OCCc1ccccc1` the Potency was “inactive”.
For `C=CC(C)(CCC=C(C)C)OC(=O)c1ccccc1N` (stereo unspecified), the Potency was “inactive”.
For `Nc1ccc2c(c1)Cc1ccccc1-2`, the Potency was “inactive”.
In the case of `Cc1nc2ccccc2c(=O)n1-c1ccccc1Cl`, the Potency is reported as “inactive”.
In the case of `C[C@H](N)[C@H](O)c1ccc(O)c(O)c1`, the Potency is reported as “inactive”.
In the case of `O=C(NC(=O)c1cc(F)c(F)cc1Cl)Nc1cc(F)ccc1N1CCC(C(=O)O)CC1`, the Potency is reported as “inactive”.
With `CC(C)C1(C)N=C(c2ncccc2C(=O)O)NC1=O` (stereo unspecified) the Potency was “inactive”.
In the case of `Cc1nnc(-c2ccccc2)c(=O)n1N`, the Potency is reported as “inactive”.
For `Nc1cccc2ccccc12`, the Potency was “inactive”.
In the case of `COC1CC(=C(c2cccs2)c2cccs2)C[N+](C)(C)C1` (stereo unspecified), the Potency is reported as “inactive”.
For `CCCC[N+]1(C)[C@@H]2CC(OC(=O)[C@H](CO)c3ccccc3)C[C@H]1[C@@H]1O[C@@H]12` (stereo partly specified), the Potency was “inactive”.
With `CN(C)C(=O)Nc1cccc(OC(=O)NC(C)(C)C)c1` the Potency was “inactive”.
For `CN(C)c1ccc(N=O)cc1`, the Potency was 39 µM (active) and 43.6 µM (active).
For `NC(=S)c1c(Cl)cccc1Cl`, the Potency was “inactive”.
In the case of `CCSCc1ccccc1OC(=O)NC`, the Potency is reported as “inactive”.
In the case of `O=C(O)CCCOc1ccc(Cl)cc1Cl`, the Potency is reported as “inactive”.
In the case of `CC[N+]1(CCOC(=O)C(O)(c2ccccc2)c2ccccc2)CCCCC1`, the Potency is reported as “inactive”.
For `CC(=O)OC(c1ccccc1)C(Cl)(Cl)Cl` (stereo unspecified), the Potency was “inactive”.
For `C[C@H]1[C@@H]2Cc3ccc(O)cc3[C@@]1(C)CCN2C`, the Potency was “inactive”.
With `COc1cc(CC(C)N)c(OC)cc1Br` (stereo unspecified) the Potency was “inactive”.
With `CC(C)(C)NCC(O)c1cc(Cl)c(N)c(C(F)(F)F)c1` (stereo unspecified) the Potency was “inactive”.
For `COC(=O)C1(O)c2ccccc2-c2ccccc21`, the Potency was “inactive”.

Assay: qHTS assay for identifying genotoxic compounds that show differential cytotoxicity against isogenic chicken DT40 cell lines with known DNA damage response pathways - wild type cell line (AID 743012); further: nearly all actives have a fitted effect of over 60% in size
Conditions: DT40 wild type chicken cells viability, CellTiter-Glo, 40 h; series mostly up to 68.4 µM
Summary of the method: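 Endpoint: CellTiter-Glo luminescence, 30 min RT. Cells: wild type DT40, 300/well. Exposure: compounds in DMSO, 40 h, 37 C/5% CO2, after ~0.5 h pre-incubation.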
In the case of `C[Si](Cn1cncn1)(c1ccc(F)cc1)c1ccc(F)cc1`, the Potency is reported as 12.6 µM (active) and 10.9 µM (active).
For `C#C[C@]1(O)CC[C@H]2[C@@H]3CCC4=CC(=O)CCC4=C3C=C[C@@]21CC`, the Potency was 10.6 µM (active).
With `Oc1cccc(Cl)c1` the Potency was “inactive”.
With `NNCCO` the Potency was “inactive”.
For `CCCCCCCCCCCC[N+](C)(C)CCOc1ccccc1`, the Potency was 1.88 µM (active) and 6.11 µM (active).
For `CC(Cl)C(=O)O` (stereo unspecified), the Potency was “inactive”.
In the case of `C=C(Cl)Cl`, the Potency is reported as “inactive”.
For `O=C(Cl)OCCOCCOC(=O)Cl`, the Potency was “inactive”.
In the case of `O=S(=O)(Cl)Cl`, the Potency is reported as “inactive”.
With `OC[P+](CO)(CO)CO` the Potency was “inactive”.

Assay: qHTS assay for identifying genotoxic compounds that show differential cytotoxicity against isogenic chicken DT40 cell lines with known DNA damage response pathways - Rev3 mutant cell line (AID 743014); further: nearly all actives have a fitted effect of over 55% in size
Conditions: chicken DT40 Rev3-/- viability, CellTiter-Glo, 40 h; series mostly up to 68.4 µM
With `C[Si](Cn1cncn1)(c1ccc(F)cc1)c1ccc(F)cc1` the Potency was 3.98 µM (active) and 4.86 µM (active).
For `CCC1CCC(=O)O1` (stereo unspecified), the Potency was “inactive”.
With `O=C(O)C(O)C(O)C(=O)O` (stereo unspecified) the Potency was “inactive”.
In the case of `C#C[C@]1(O)CC[C@H]2[C@@H]3CCC4=CC(=O)CCC4=C3C=C[C@@]21CC`, the Potency is reported as 13.3 µM (active).
For `Cc1cccc(C)c1NC1=NCCCS1`, the Potency was “inactive”.
With `Oc1cccc(Cl)c1` the Potency was “inactive”.
For `NNCCO`, the Potency was “inactive”.
For `Cc1nc2ccccc2c(=O)n1-c1ccccc1Cl`, the Potency was 59.8 µM (active).
For `C[C@H](N)[C@H](O)c1ccc(O)c(O)c1`, the Potency was 11.9 µM (active).
In the case of `O=C(NC(=O)c1cc(F)c(F)cc1Cl)Nc1cc(F)ccc1N1CCC(C(=O)O)CC1`, the Potency is reported as “inactive”.
In the case of `CCCCCCCCCCCC[N+](C)(C)CCOc1ccccc1`, the Potency is reported as 2.37 µM (active) and 3.86 µM (active).
For `Cc1nnc(-c2ccccc2)c(=O)n1N`, the Potency was “inactive”.
For `CC(Cl)C(=O)O` (stereo unspecified), the Potency was “inactive”.
With `CCCC[N+]1(C)[C@@H]2CC(OC(=O)[C@H](CO)c3ccccc3)C[C@H]1[C@@H]1O[C@@H]12` (stereo partly specified) the Potency was “inactive”.
In the case of `CN(C)c1ccc(N=O)cc1`, the Potency is reported as 546 nM (active) and 1.93 µM (active).
For `CC(=O)OC(c1ccccc1)C(Cl)(Cl)Cl` (stereo unspecified), the Potency was “inactive”.
In the case of `C=C(Cl)Cl`, the Potency is reported as “inactive”.
For `COc1cc(CC(C)N)c(OC)cc1Br` (stereo unspecified), the Potency was 15.9 µM (active).
With `O=C(Cl)OCCOCCOC(=O)Cl` the Potency was “inactive”.
For `O=S(=O)(Cl)Cl`, the Potency was “inactive”.
In the case of `OC[P+](CO)(CO)CO`, the Potency is reported as “inactive”.

Assay: qHTS assay for identifying genotoxic compounds that show differential cytotoxicity against isogenic chicken DT40 cell lines with known DNA damage response pathways - Rad54/Ku70 mutant cell line (AID 743015); further: nearly all actives have a fitted effect of over 60% in size
Conditions: DT40 Rad54/Ku70 mutant viability, CellTiter-Glo, 40 h; series mostly up to 66.8 µM
With `CC(C)(C)N(NC(=O)c1ccc(Cl)cc1)C(=O)c1ccccc1` the Potency was 43 µM (active).
With `C[Si](Cn1cncn1)(c1ccc(F)cc1)c1ccc(F)cc1` the Potency was 8.92 µM (active) and 9.69 µM (active).
With `CCC1CCC(=O)O1` (stereo unspecified) the Potency was “inactive”.
For `O=C(O)C(O)C(O)C(=O)O` (stereo unspecified), the Potency was “inactive”.
For `C#C[C@]1(O)CC[C@H]2[C@@H]3CCC4=CC(=O)CCC4=C3C=C[C@@]21CC`, the Potency was 13.3 µM (active).
For `O=C(Cc1ccccc1)OCCc1ccccc1`, the Potency was 61.1 µM (active).
In the case of `Oc1cccc(Cl)c1`, the Potency is reported as “inactive”.
With `NNCCO` the Potency was “inactive”.
With `C[C@H](N)[C@H](O)c1ccc(O)c(O)c1` the Potency was 16.8 µM (active).
In the case of `O=C(NC(=O)c1cc(F)c(F)cc1Cl)Nc1cc(F)ccc1N1CCC(C(=O)O)CC1`, the Potency is reported as “inactive”.
With `CCCCCCCCCCCC[N+](C)(C)CCOc1ccccc1` the Potency was 2.66 µM (active) and 6.11 µM (active).
For `CC(C)C1(C)N=C(c2ncccc2C(=O)O)NC1=O` (stereo unspecified), the Potency was “inactive”.
For `Cc1nnc(-c2ccccc2)c(=O)n1N`, the Potency was “inactive”.
With `COC1CC(=C(c2cccs2)c2cccs2)C[N+](C)(C)C1` (stereo unspecified) the Potency was 29.8 µM (active).
In the case of `CC(Cl)C(=O)O` (stereo unspecified), the Potency is reported as “inactive”.
For `CCCC[N+]1(C)[C@@H]2CC(OC(=O)[C@H](CO)c3ccccc3)C[C@H]1[C@@H]1O[C@@H]12` (stereo partly specified), the Potency was “inactive”.
In the case of `CN(C)C(=O)Nc1cccc(OC(=O)NC(C)(C)C)c1`, the Potency is reported as “inactive”.
With `CN(C)c1ccc(N=O)cc1` the Potency was 1.37 µM (active) and 1.72 µM (active).
In the case of `CCSCc1ccccc1OC(=O)NC`, the Potency is reported as “inactive”.
In the case of `CC[N+]1(CCOC(=O)C(O)(c2ccccc2)c2ccccc2)CCCCC1`, the Potency is reported as “inactive”.
In the case of `C=C(Cl)Cl`, the Potency is reported as “inactive”.
For `COc1cc(CC(C)N)c(OC)cc1Br` (stereo unspecified), the Potency was 15.9 µM (active).
For `O=C(Cl)OCCOCCOC(=O)Cl`, the Potency was “inactive”.
In the case of `CC(C)(C)NCC(O)c1cc(Cl)c(N)c(C(F)(F)F)c1` (stereo unspecified), the Potency is reported as “inactive”.
With `O=S(=O)(Cl)Cl` the Potency was “inactive”.
With `COC(=O)C1(O)c2ccccc2-c2ccccc21` the Potency was “inactive”.
With `OC[P+](CO)(CO)CO` the Potency was “inactive”.
